Data from PubChem BioAssay AID624330 (Southern Research Specialized Biocontainment Screening …, 2012).
The whole screen tested about 340,000 compounds, of which about 2,100 (0.62%) were called active.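 The calls were made as follows: active = first-screen hits whose inhibition reached a set limit at any dose in the follow-up dose series; inconclusive = inhibition above the set first-screen limit but never retested; inactive = the rest.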 These entries were drawn from the full list. Entries with a potency or affinity are not part of this list.

What follows are molecules tested against Rac GTPase-activating protein 1 (Homo sapiens) (UniProt Q9H0H5) (assay: MgcRacGAP GTPase-activating activity inhibitors, confirmation, biochemical, ADP Hunter fluorescence, primary and confirmatory (AID 624330;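 also: fluorescence reports GDP produced by GAP-driven GTP hydrolysis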)). Settings: MgcRacGAP-stimulated Rac1 GTP hydrolysis, at 30 µM, active compounds read high, GST-tagged Rac1 F28L mutant substrate.
Chain of Rac GTPase-activating protein 1 (Homo sapiens) (Q9H0H5 whole entry, looked up): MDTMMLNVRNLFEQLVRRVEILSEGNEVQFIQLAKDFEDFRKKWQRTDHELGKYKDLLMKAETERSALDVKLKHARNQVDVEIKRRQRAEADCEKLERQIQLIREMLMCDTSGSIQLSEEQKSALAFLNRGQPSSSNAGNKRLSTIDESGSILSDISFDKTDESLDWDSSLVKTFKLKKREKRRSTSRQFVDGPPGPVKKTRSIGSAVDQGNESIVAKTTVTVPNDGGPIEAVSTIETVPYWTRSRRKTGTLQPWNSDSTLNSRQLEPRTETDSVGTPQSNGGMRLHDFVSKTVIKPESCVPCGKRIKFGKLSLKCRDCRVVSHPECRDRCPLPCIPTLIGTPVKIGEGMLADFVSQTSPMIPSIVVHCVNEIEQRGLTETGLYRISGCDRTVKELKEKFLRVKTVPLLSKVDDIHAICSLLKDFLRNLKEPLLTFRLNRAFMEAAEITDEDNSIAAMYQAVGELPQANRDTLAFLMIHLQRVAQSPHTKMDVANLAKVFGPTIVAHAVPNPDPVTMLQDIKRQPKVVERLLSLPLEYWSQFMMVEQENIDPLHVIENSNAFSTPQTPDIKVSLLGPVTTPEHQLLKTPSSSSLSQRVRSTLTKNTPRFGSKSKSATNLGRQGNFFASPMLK

inhibition, inactive:
O=C(NCc1ccc(Cl)cc1)c1ccncc1 6.54%
O=C(COn1nnc2ccc(S(=O)(=O)N3CCOCC3)cc21)NCc1cccc(Cl)c1 13.7%
COc1cc(C(=O)C(=O)c2cc(OC)c(O)c(OC)c2)cc(OC)c1O 7.13%
COc1cc(Cc2cc(OC)c(O)c(OC)c2)cc(OC)c1O 6.74%
Cc1ccc(S(=O)(=O)N2CCOCC2)cc1C(=O)Nc1nc(-c2ccccn2)cs1 13.7%
CCOc1cc(NC(=O)c2ccccc2OC)c(OCC)cc1NC(=O)c1ccccc1 -3.11%
CCOc1ccc(S(=O)(=O)N2CCN(CC)CC2)cc1NC(=O)c1ccccc1F 0.51%
CCn1c(C)cc(/C=C2/SC(=O)N(CC(=O)N3CCCC3)C2=O)c1C 8.19%
Cn1cnc2c1c(=O)n(Cc1cccc(Br)c1)c(=O)n2C 0.32%
COc1c2ccoc2cc2oc(C)cc(=O)c12 6.29%
O=c1cc(-c2ccccc2)oc2cc(O)c(O)c(O)c12 -59.8%
COc1cc2c(cc1OC)CN(CC(=O)Nc1ccccc1C(=O)NC1CC1)CC2 -6.05%
CCOC(=O)c1sc(N2C(=O)C(O)=C(C(=O)c3ccco3)C2c2ccc(C)o2)nc1C (centres undefined) 12.2%
CN=C1S/C(=C\c2ccc(Cl)cc2)C(=O)N1C 3.04%
CN=C1S/C(=C\c2ccc(SC)cc2)C(=O)N1C 7.27%
O=C1COc2ccc(C(=O)COC(=O)Cc3ccc(Cl)cc3)cc2N1 9.6%
COc1ccccc1C1NC(c2ccccc2OC)C(C)C(=O)C1C (centres undefined) -2.35%
COc1ccc(C2NC(c3ccc(OC)c(OC)c3OC)C(C)C(=O)C2C)c(OC)c1OC (centres undefined) 1.64%
O=C(N/N=C/c1ccc(N2CCOCC2)c([N+](=O)[O-])c1)c1ccc(F)cc1 7.08%
CCOc1ccc(C=NNc2ccc(S(=O)(=O)Nc3ccccc3C(=O)O)cc2[N+](=O)[O-])cc1OC 10%
O=C(O)c1ccccc1NS(=O)(=O)c1ccc(NN=Cc2ccc(F)cc2)c([N+](=O)[O-])c1 6.4%
CC(=O)Nc1ccc(C=NNc2ccc(S(=O)(=O)Nc3ccccc3C(=O)O)cc2[N+](=O)[O-])cc1 15.7%
CCOc1ccc(C=NNc2ccc(S(=O)(=O)Nc3ccccc3C(=O)O)cc2[N+](=O)[O-])cc1 15.4%
CCOCCCNC(=O)c1cc2cc3cc(OC)ccc3nc2o1 11.9%
CCc1nc(SCC(=O)NNC(=O)c2ccc(OC)cc2)c2ccccc2n1 -0.86%
CN(Cc1ccccc1)C(=O)CCC1CCN(C(=O)c2ccccc2C(F)(F)F)CC1 -5.88%
COc1ccc(NC(=O)CS(=O)CC(=O)Nc2ccc(OC)c(OC)c2)cc1 (centres undefined) -4.61%
O=C(COC(=O)CC1CC2CCC1C2)Nc1ccc(Cl)c(S(=O)(=O)N2CCOCC2)c1 (centres undefined) 6.02%
CCN1CCN(C(=O)c2ccc(C)c(S(=O)(=O)Nc3cccc(C)c3)c2)CC1 3.11%
O=C(c1ccc(Cn2cc(Br)cn2)cc1)N1N=C(C(F)F)CC1(O)C(F)F (centres undefined) 0.1%
CCCc1nc(NCc2ccncc2)c2nnn(Cc3ccccc3F)c2n1 10.9%
COc1ccc(CNC(=O)Nc2cccc(C(F)(F)F)c2)cc1OC 6.37%
COc1cc2c(cc1NC(=O)Nc1ccc(C)cc1)oc1ccccc12 2.58%
COc1cc2c(cc1NC(=O)Nc1ccccc1)oc1ccccc12 -0.72%
COc1cc2c(cc1NC(=O)Nc1cccc(C)c1)oc1ccccc12 9.41%
COc1cccc(NC(=O)CN2C(=O)NC(C)(c3ccc(C)cc3)C2=O)c1 (centres undefined) 6.36%
COc1ccccc1Nc1nc(N)nc(CSc2nncn2C)n1 5.08%
CC(=O)c1ccc(NC(=O)CSc2nc(Nc3ccccc3)nc(N3CCOCC3)n2)cc1 8.08%
CCN(CC)c1ccc(CN2CCC(C(=O)NCc3ccc(C)cc3)CC2)cc1 36.2%
Cc1ccc(CNC(=O)C2CCCC2)cc1 6.2%
COc1ccc(CCNc2ccc(S(=O)(=O)N3CCN(C)CC3)cc2[N+](=O)[O-])cc1 1.77%
CC(/C=C1\N=C(SCc2ccccc2)SC1=O)=C\c1ccccc1 3%
COc1ccc(/C(C)=N/NC(=O)CNC(=O)/C=C\c2ccco2)cc1 1.11%
C/C(=N/NC(=O)CNC(=O)/C=C/c1ccco1)c1ccc(Cl)cc1 18.5%
COCCCN(CC(=O)Nc1ccc(N2CCOCC2)cc1)S(=O)(=O)c1ccccc1 5.72%
C=CCn1c(SCC(=O)O)nnc1-c1ccccc1 -4.43%
CC(C)Sc1nc2sc(-c3ccccc3)cc2c(=O)n1N 11.4%
CCn1c(SC(C)C)nnc1-c1c[nH]c2ccccc12 7.88%
C=CCn1c(SCC(N)=O)nnc1-c1ccccc1O 4.07%
CN(C)C(CNC(=O)C1CC(=O)N(Cc2ccccc2)C1)c1ccccc1 (centres undefined) 5.5%
CC(C)C[C@@]12C(=O)N(c3cccc(Cl)c3)C(=O)N1[C@H](c1ccc(Br)cc1)[C@@H]1C(=O)N(C(C)(C)C)C(=O)[C@@H]12 -10.5%
CCn1ccnc1CN(C)C(=O)CCc1nnc(CCCc2ccccc2)o1 -6.18%
CCCc1cc(-n2cnc3ccccc32)n2c(nc3ccccc32)c1C#N 11%
CCCc1cc(-n2ccnc2)n2c(nc3ccccc32)c1C#N -0.61%
COc1ccc(Br)c(C(=O)OCC(=O)NC2CCCCCC2)c1 8.08%
CCCCN1C(=O)C(CC(=O)NCCc2ccccn2)CC(C(=O)N2CCOCC2)=C1C (centres undefined) 11.8%
CN(c1ccc(C(=O)Nc2ccccc2C(F)(F)F)cc1)S(C)(=O)=O 5.77%
Cc1cc(C)n(C(=O)c2ccc(Cn3nc(C)c(Br)c3C)o2)n1 4.85%
Nc1c(C(=O)N2CCCCC2)sc(=S)n1-c1ccccc1 10.5%
Nc1c(C(=O)N2CCOCC2)sc(=S)n1-c1ccccc1 11.6%
NC(=O)c1ccccc1NC(=O)C1CCCO1 (centres undefined) 5.38%
C/C(O)=C(\C#N)c1nc2ccccc2[nH]1 6.3%
C/C(O)=C(/C#N)c1nc2ccccc2[nH]1 9.91%
CCc1cccc(C)c1NC(=O)CC(C)(C)CC(=O)O -15.4%
Cc1ccc(N/N=C(\C#N)C(N)=S)cc1C 14.2%
COc1ccc(CC(=O)Nc2cc(S(=O)(=O)N3CCOCC3)ccc2N2CCCC2)cc1 -0.25%
CN(C)S(=O)(=O)c1cccc(NC(=O)CCCC2CCCCC2)c1 4.27%
CCN(CC)S(=O)(=O)c1ccc(NC(=O)CNC2CCCCC2)cc1 31.5%
Cc1ccc(NC(=O)CNCC2CCCCC2)cc1S(=O)(=O)N(C)C 28.9%
CCN(CC)S(=O)(=O)c1cccc(NC(=O)CN(C)C2CCCCC2)c1 -0.2%
COc1ccc(S(=O)(=O)Nc2ccccc2C(=O)N2CCOCC2)cc1OC 3.41%
COc1ccc(CCNC(=O)C(C)SCC(=O)Nc2ccc(F)cc2)cc1 (centres undefined) 6.87%
Cc1cc([N+](=O)[O-])nn1CC(=O)Nc1nc2ccccc2s1 6.23%
COc1ccc(/C(C)=N/NC(=O)Cc2c(C)nc(C)[nH]c2=O)cc1 -5.47%
COc1ccc(/C(C)=N/NC(=O)c2ccncc2)cc1 4.26%
COc1ccccc1C(=O)N/N=C(\C)c1ccc(NC(=O)Cc2ccccc2)cc1 7.02%
C/C(=N\NC(=O)C(O)(c1ccccc1)c1ccccc1)c1ccc(NC(=O)CCCC(=O)O)cc1 7.64%
COc1cccc(C(=O)N/N=C(\C)c2ccc(NC(=O)Cc3ccccc3)cc2)c1OC 10.3%
COc1ccc(/C(C)=N/NC(=O)c2ccncc2)cc1[N+](=O)[O-] 3.87%
COc1ccccc1OCC(=O)N/N=C(\C)c1ccc2ccccc2c1 5.4%
COc1cc(C(=O)O)ccc1O 9.79%
Cc1ccccc1N1CCN(C2=NC(=O)/C(=C/c3cn[nH]c3-c3ccccc3)S2)CC1 -0.05%
CC(=O)N1c2ccc(S(=O)(=O)N3CCCCC3)cc2CC1C(=O)NCc1ccc(N(C)C)cc1 (centres undefined) 3.76%
Fc1ccc(CNC(=S)NCc2ccc(F)cc2)cc1 -6.74%
CCNC(=S)N(Cc1cccs1)Cc1cc2cc(OCC)ccc2[nH]c1=O 9.83%
COc1ccc(OCCOCCOc2ccc(C)cc2[N+](=O)[O-])cc1 4.97%
Cc1cnc(C(=O)OC(C(=O)c2c[nH]c3ccccc23)c2ccccc2)cn1 (centres undefined) 10%
C=C1/C=C(\C)C(C)(O)CC(O)CC(=O)C(O)C(O)C(C)CC(C)OC(=O)/C(C)=C/CC/C=C/C(OC)C(O)CC(C)C1 (centres undefined) 9.68%
COc1cc(CN2CCCC(CO)(Cc3ccccc3C)C2)cc2c1OCO2 (centres undefined) 1.83%
O=C(Nc1cc(Br)ccc1O)c1cc(-c2ccco2)on1 8.94%
Brc1ccc(OCCOCCN2CCOCC2)cc1 4.13%
Brc1cccc(OCCN2CCCCC2)c1 17.4%
Clc1cccc(OCCN2CCOCC2)c1 10.7%
Brc1ccc(OCCN2CCOCC2)cc1 28.6%
